# Most compounds without a hit are left out; they make up all but 4.2% or so of the library.
# VDR inhibitor: Inhibitors of the vitamin D receptor (VDR): qHTS | AID 504847, 2011 | 0.93% of 400,000 active | Vitamin D3 receptor (Homo sapiens), P11473 | VDR-SRC2-3 peptide fluorescence polarization, 2 h | Potency, µM, for inactives: max response, negative = inhibition, most hits filed as inhibitors
# Target sequence (P11473 whole entry, looked up): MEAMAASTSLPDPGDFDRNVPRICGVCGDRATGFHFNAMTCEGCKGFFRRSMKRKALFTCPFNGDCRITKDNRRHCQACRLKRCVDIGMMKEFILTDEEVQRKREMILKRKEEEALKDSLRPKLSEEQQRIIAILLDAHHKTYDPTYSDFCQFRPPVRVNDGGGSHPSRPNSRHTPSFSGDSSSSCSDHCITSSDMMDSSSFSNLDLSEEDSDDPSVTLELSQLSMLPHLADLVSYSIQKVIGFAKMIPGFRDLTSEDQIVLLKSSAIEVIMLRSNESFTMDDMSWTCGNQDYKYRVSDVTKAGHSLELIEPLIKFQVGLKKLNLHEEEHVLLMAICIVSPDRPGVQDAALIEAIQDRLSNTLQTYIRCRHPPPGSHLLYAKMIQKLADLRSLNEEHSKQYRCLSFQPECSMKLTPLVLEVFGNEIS
#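 The screen uses fluorescence polarization to detect compounds that interfere with recruitment of the SRC2-3 coactivator peptide to VDR; plates are read after 2 h at room temperature.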
# PLK1 PBD block: qHTS for Inhibitors of PLK1-PDB (polo-like kinase 1 - polo-box domain): Primary Screen | Serine/threonine-protein kinase PLK1 (Homo sapiens), P53350 | AID 720504, 2013 | Potency, µM, inactives show max response, negative = inhibition, actives largely listed as inhibitors | Plk1 PBD binding of FITC phosphopeptide, fluorescence polarization | 2.8% of 360,000 active; further: series mostly up to about 57 µM; nearly all actives have a fitted effect of over 65% in size
# 12-LOX inh: Primary qHTS assay for inhibitors of human arachidonate 12S-lipoxygenase (ALOX12): Round 2. 1.1% of 580,000 active. Potency, µM (titrated, usually from 108 µM), without a hit: top-dose activity change, negative = inhibition, hits mostly inhibitors. purified 12hLO, xylenol orange hydroperoxide absorbance. Polyunsaturated fatty acid lipoxygenase ALOX12 (Homo sapiens), P18054. AID 1671190, 2021
#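 Hydroperoxide product was detected by ferrous iron/xylenol orange as the 573 to 405 nm absorbance ratio. Arachidonic acid at 40 uM (final) was turned over for 30 min at room temperature by 150 nM human 12hLO, pH 7.0 Hepes buffer, after 15 min compound preincubation.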
# Sfp inh: qHTS Assay for Inhibitors of Bacillus subtilis Sfp phosphopantetheinyl transferase (PPTase). Biochemical Sfp PPTase activity, qHTS. Potency, µM, for the others: largest response in the series, negative = inhibition, actives largely listed as inhibitors. 3.5% of 310,000 active;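 further: the enzyme is Sfp with the accession as filed and its product quenches rhodamine fluorescence; 0% = enzyme reaction without inhibitor and -100% = no enzyme wells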
#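 Reaction rates are the 30-min fluorescence difference (ex 525, em 598 nm) in wells containing 15 nM Sfp, 5 uM rhodamine-CoA and 12.5 uM BHQ-2-YbbR at pH 7.6 with 10 mM MgCl2.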
# * marks the source's active call; other numbers are inactive results; ? = inconclusive; . = no result shown; ! = not active in a repeat; [ ] = remark or other dose. The call rests on the fitted dose curve; in most records, active means well fitted curve in the direction sought with a large enough effect; inconclusive means small, poorly fitted or top-dose-only effect, or another doubt; inactive means no such curve, though single readings can be large; an effect the other way counts as inactive or inconclusive. Unless noted, on the % scale 0 is the no-effect control and ±100 the full control effect; potency means the concentration at half of the fitted maximal effect.
SMILES,VDR inhibitor,PLK1 PBD block,12-LOX inh,Sfp inh
C=CCOc1cccc(/C=C\c2nc(O)c([N+](=O)[O-])c(=O)[nH]2)c1,14µM*,-7%,1%,-4%
O=C(CCl)Nc1c2c(nn1-c1ccccc1)CSC2,?,27µM*,-5%,15%
Cc1c(-c2csc(N)n2)cnn1C,-17%,?,?,-1%
CC(C)(C)c1nnc2sc(SCC(=O)N3CCc4ccccc43)nn2c1=O,-12%,27µM*,10%,-3%
Cc1ccc(S(=O)(=O)c2ccc([N+](=O)[O-])cn2)cc1,25µM*,?,-10%,?
CN(CC(=O)Nc1ccccc1C(F)(F)F)Cc1c(O)ccc2ccccc12,?,12µM*,7.1µM*,-6%
Cc1cc(Cl)cc2sc(=S)[nH]c12,?,13µM*,11µM*,.
Cc1[nH]c(=S)[nH]c(=O)c1CCC1OCCO1,-6%,-16%,-4%,79µM*
Cc1ccc(Cl)c(OCCCCN(C)Cc2ccccc2)c1,-5%,2%,0%,-12%
O=[N+]([O-])c1ccc(S(=O)(=O)NCC(c2ccco2)N2CCc3ccccc3C2)cc1 (configuration not stated),-17%,-10%,14µM*,.
CC(C)(C)OC(=O)N1C[C@H](O)C[C@H]1C(=O)OCC(=O)c1ccc([N+](=O)[O-])cc1,?,21µM*,11%,-4%
CCn1c(SCC(N)=O)nnc1C(C)C,7%,-9%,5%,19%
c1coc(-c2nn3c(Cn4nnc5ccccc54)nnc3s2)c1,?,27µM*,0%,45µM*
COc1ccc2c(c1)O/C(=C\c1ccco1)C2=O,9%,-12%,31%,4.5µM*
CCOC(=O)Cc1csc(NC(=O)Cn2cnc3c2c(=O)n(C)c(=O)n3C)n1,?,12µM*,-25%,-3%
FC(F)(F)c1ccccc1-c1cc(NCc2cccnc2)ncn1,?,.,45µM*,-27%
Cc1ccc2c(C)c(C(=O)N3CCN(c4cnccn4)CC3)oc2c1C,-10%,1%,0%,4%
CCOC(=O)c1csc(N)c1-c1ccc([N+](=O)[O-])cc1,?,?,?,50µM*
O=C(CC1Oc2ccccc2NC1=O)NCc1ccccc1 (configuration not stated),?,21µM*,7%,7%
O=[N+]([O-])c1ccccc1/C=N/n1c(-c2cccnc2)n[nH]c1=S,-3%,-23%,?,?
CC(C)(SC(=S)N1CCOCC1)C(=O)O,9%,-17%,10%,-10%
O=C(c1cccc2ccccc12)N1CCN(Cc2ccccc2F)CC1,-15%,-4%,-26%,-2%
O=C(O)Cc1sc(Nc2cccc3ccccc23)nc1-c1ccccc1,-20%,-26%,?,.
O=C(c1ccc(S(=O)(=O)NCc2ccco2)cc1)N1CCCCC1,.,.,-11%,.
Cc1cccc(C)c1NS(=O)(=O)c1cc(-c2ccno2)oc1C,.,.,-27%,.
SMILES,VDR inhibitor,PLK1 PBD block,12-LOX inh,Sfp inh
O=C(Oc1cccccc1=O)c1ccccc1,14%,-26%,-14%,25µM*
N#Cc1c(-c2ccncc2)c2c([nH]c1=S)CCCC2,-14%,27µM*,20µM*,5µM*
O=C(C1=Cc2sc3c(c2CS1)CCCC3)N1CCC2(CC1)OCCO2,.,.,35µM*,.
CCCCC#CC1C=CC(Oc2cc(OC)c(OC)c(OC)c2)C(CO)O1 (configuration not stated),.,.,.,0%
Cc1nc(-c2cccc(S(=O)(=O)N3CCOCC3)c2)cs1,?,9.5µM*,?,40µM*
O=C(NC(=S)N1CCN(C(c2ccccc2)c2ccccc2)CC1)c1ccc(S(=O)(=O)N2CCOCC2)cc1,-13%,-4%,-11%,20%
S=c1[nH]nc(-c2ccco2)n1/N=C/c1cccc(Cl)c1,-7%,?,-10%,-4%
c1ccc(OCCn2c(-c3ccco3)nc3ccccc32)cc1,-17%,?,?,50µM*
O=C(c1ccc(OC2CCN(Cc3ccc(F)cc3)CC2)cc1)N1CCCC1,-10%,-11%,10%,8%
COc1cccc(C(=O)N2CCCCC2CCN2CCCC2)c1 (configuration not stated),.,.,8%,.
Cc1oncc1-c1cn2ccccc2n1,10%,-4%,-8%[57.4 µM],9%
O=C(O)CCN1C(=O)/C(=C2\C(=O)N(Cc3ccccc3Cl)c3ccccc32)SC1=S,.,.,-86%,-16%
CC(=O)NC1=C(Nc2ccc(N(C)C)cc2)C(=O)c2ccccc2C1=O,50µM*,-10%,-13%,-14%
O=S(=O)(c1ccc(NC(=S)Nc2ccccc2)cc1)N1CCOCC1,-13%,-19%,-24%,-21%
O=C(N[C@@H]1CN(Cc2ccc(F)cc2)C[C@H]1CO)c1ccccc1,.,.,13µM*,.
S=c1nc(-c2cccc(Cl)c2)[nH][nH]1,-15%,-26%,?,?
Cc1nc2c(C(=O)NCCC(C)C)c[nH]n2c(=O)c1Cc1ccccc1F,-6%,21µM*,-3%,3%
Nc1nc(-c2ccco2)nn1C(=O)c1ccccc1,-13%,-16%,-5%,-22%
O=c1cc(-c2ccccc2)nc2cc(-c3ccco3)[nH]n12,-8%,-2%,0%,25µM*
O=C(NCC1CC1)c1cccc(OC2CN(Cc3ccc(F)cc3F)C2)c1,.,.,25µM*,.
CN(Cc1nc2ccsc2c(=O)[nH]1)C(=O)COc1cccc(F)c1,.,.,5µM*,.
CCOc1cc2c(C#N)c(N(CC)CC)nc(N)c2c(N)n1,45µM*,-3%,4%,.
O=c1[nH]c(CSc2ncnc3sc(-c4ccccc4)cc23)nc2ccccc12,14%,-6%,-10%,-4%
O=Cc1cc(OCc2ccccc2)ccc1[B-](F)(F)F,20µM*,-17%,0%,.
CCN(CC)C(=O)c1cccc(-c2csc(C(O)c3ccc(OC)cc3)n2)c1 (configuration not stated),.,1%,-26%,.
O=C(CN1CCOCC1)Nc1ccc2c(c1)OCO2,-14%,11µM*,-3%,9%
CCn1cc(C(=O)NCC2CCCO2)c(=O)c2cc(F)c(N3CCN(C)CC3)cc21 (configuration not stated),15%,-7%,37%,21%
CC(C)(C)N1Cc2nnn(Cc3ccccc3)c2-c2cc(F)ccc2S1(=O)=O,.,.,-4%,.
Cc1ccc(N/N=C/c2ccc(Cl)c(Cl)c2)cc1,.,.,16µM*,.
Clc1ccc(-c2cc3ccccc3nc2N2CCOCC2)cc1,?,15µM*,-2%,-7%

# High-throughput results (PubChem BioAssay)
